{"source": "PubChem BioAssay AID1347426", "about": "(Functional Genomics Laboratory (NCATS/FGL), 2020)", "note": "In all, about 31,000 sequences went through this assay and about 1,400 (4.5%) were called active. Only a selection was taken, and actives are over-represented in it overall. Values without a mark were called inactive.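 Rule for the calls: active = median seed-adjusted z-score above 1 or below -1; inactive = the rest.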"}
{"experiment": "Novel Modifiers of Survival Motor Neuron (SMN) Protein: Gene Identification via Genome-wide siRNA Screen;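 note: luminescence tracks full-length SMN protein made from the SMN2 reporter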", "conditions": "HEK293T SMN2-luciferase reporter, siRNA knockdown, 72 h; actives lie on both sides", "outline": "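Steps: spot 1 pmol siRNA, add Lipofectamine RNAiMax in serum-free DMEM, seed HEK293T SMN2–luciferase reporter cells; incubate 72 h at 37 °C; add ONE-Glo; normalize luminescence to control siRNA, log10, MAD. Candidates: |MAD| > 1.0.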"}
{"sequence": "AGACACCCUUUGGACCACATT against ZFAND2A", "median seed-adjusted z-score": 0}
{"sequence": "GGAUGAUAUUCUAUCCUUUTT against IPO13", "median seed-adjusted z-score": 0.612}
{"sequence": "CGGUAUCUAUGACACUGCATT against SLC25A5", "median seed-adjusted z-score": -0.0501}
{"sequence": "CAAACGAUCUGAAGGUGAATT against AKTIP", "median seed-adjusted z-score": -0.194}
{"sequence": "GACAAAAAGUCCAACCCUATT against CYB5R3", "median seed-adjusted z-score": -0.901}
{"sequence": "CGAGAAGAGGAUUAAAGGATT against HAND1", "median seed-adjusted z-score": 0.161}
{"sequence": "CCUUCAGUCUUAACUCCAATT against ZKSCAN1", "median seed-adjusted z-score": 0.229}
{"sequence": "CAACAACAAUCAUAGCUGATT against SSBP1", "median seed-adjusted z-score": -0.456}
{"sequence": "GAAUGUUCAAGAUCGAUUUTT against RANBP2", "median seed-adjusted z-score": "1.53 (active)"}
{"sequence": "CAGCACUAUUAGACAGGAATT against ZBTB40", "median seed-adjusted z-score": 0.187}
{"sequence": "AGAUGAGCCUAUACAGCGATT against TRIM9", "median seed-adjusted z-score": -0.437}
{"sequence": "GCAACACCGACGUAAAGAATT against ALOX5", "median seed-adjusted z-score": -0.201}
{"sequence": "GUCGAGUAUUCAUCCGAGATT against DHX57", "median seed-adjusted z-score": -0.138}
{"sequence": "GCAUUGGGAUGUACUUGUATT against LRP12", "median seed-adjusted z-score": 0.416}
{"sequence": "CUGUACAACGUCAACCUCATT against SCNN1D", "median seed-adjusted z-score": "-1.8 (active)"}
{"sequence": "UCCUAAAUGUGACCCGGUATT against ZMYND19", "median seed-adjusted z-score": 0.369}
{"sequence": "GGUCUACGUGAACAACUCUTT against KCNMB4", "median seed-adjusted z-score": 0}
{"sequence": "AUAAAUACCUCGGACAUUATT against EIF1AX", "median seed-adjusted z-score": 0.878}
{"sequence": "CAGCCUACUUCAUAGCCUATT against GPR50", "median seed-adjusted z-score": -0.0348}
{"sequence": "GGAAUUAUUACAAGGUAAATT against EIF3E", "median seed-adjusted z-score": 0.549}
{"sequence": "GCUUUGAUUUCACCAACAATT against GCM2", "median seed-adjusted z-score": -0.241}
{"sequence": "CGAUUAGGACUGACAAUAATT against IFT57", "median seed-adjusted z-score": "-1.1 (active)"}
{"sequence": "GAAAAUCGAAAGACUAAAATT against UTP11L", "median seed-adjusted z-score": -0.755}
{"sequence": "GUACUUUUGACAACAUUUATT against NAT13", "median seed-adjusted z-score": 0}
{"sequence": "GGCUGUAAACUGCGCAUCATT against APOBEC2", "median seed-adjusted z-score": 0.232}
{"sequence": "CUGUCCAUCUGGGUCGUGATT against SLC30A2", "median seed-adjusted z-score": -0.402}
{"sequence": "UCAUAAACUUGGAUAAGCATT against NRIP3", "median seed-adjusted z-score": -0.699}
{"sequence": "GGACGAUGUCUACAGCCUATT against SIN3B", "median seed-adjusted z-score": 0.509}
{"sequence": "GCAAUGAACACCAUCCGAATT against KEAP1", "median seed-adjusted z-score": 0.207}
{"sequence": "CCACAUUUGUGACGCAAAATT against TPSAB1", "median seed-adjusted z-score": 0.197}
{"sequence": "CACCAGCGACGGGAUCUUATT against RHOBTB2", "median seed-adjusted z-score": -0.139}
{"sequence": "GCCCAUGUCCCAAAUCACATT against PDE4A", "median seed-adjusted z-score": -0.147}
{"sequence": "CGGUCAUUUCGUCGAGAUATT against HSF5", "median seed-adjusted z-score": 0.369}
{"sequence": "GCAAAACGGAGGAUUGAGATT against EIF5B", "median seed-adjusted z-score": "1.68 (active)"}
{"sequence": "GCAGAAAUGACACCAAUAATT against NMB", "median seed-adjusted z-score": 0.746}
{"sequence": "CCUACUUCGGAGUCUAUGATT against SLC25A4", "median seed-adjusted z-score": -0.379}
{"sequence": "CUCACAACAAAUUACUUAATT against CYP2C9", "median seed-adjusted z-score": 0.246}
{"sequence": "CCACCUUCGAUGUUCCCAUTT against HMG20B", "median seed-adjusted z-score": 0.231}
{"sequence": "GGUUAAUAUUGCGAAAGUATT against TXNDC1", "median seed-adjusted z-score": 0.458}
{"sequence": "GGUUAAAGGUUAUGGUCCATT against PROSC", "median seed-adjusted z-score": 0.173}
{"sequence": "GCAGUGUAUAGAACGAGAATT against RNGTT", "median seed-adjusted z-score": "-1.55 (active)"}
{"sequence": "CUAUCAAUCCCAGCACUAATT against CDKL3", "median seed-adjusted z-score": 0.243}
{"sequence": "GCAACUUCAUUUCUCAUCUTT against CA6", "median seed-adjusted z-score": 0.349}
{"sequence": "GGAAGUUCAUGCCUCUGGATT against UBA7", "median seed-adjusted z-score": "2.41 (active)"}
{"sequence": "GAUUCGCAGUUUAGAUGUUTT against PRKAA2", "median seed-adjusted z-score": -0.194}
{"sequence": "AGUUCAUUCUGACAGAUGATT against VDR", "median seed-adjusted z-score": -0.031}
{"sequence": "CGCUGAAACACGUCCAUUUTT against CHAD", "median seed-adjusted z-score": 0}
{"sequence": "CAGUGGGAACGACAACUUUTT against HNRPA1P4", "median seed-adjusted z-score": -0.906}
{"sequence": "GACUCUAUGCUGAUAAUGATT against ADIPOQ", "median seed-adjusted z-score": 0.557}
{"sequence": "GCAGCAUGCUACAACCAAATT against RNF25", "median seed-adjusted z-score": -0.0826}
{"sequence": "GGUUCUUGCUUACACUCUUTT against ESSPL", "median seed-adjusted z-score": 0.328}
{"sequence": "GGCUUAACCUGGUGAUAAATT against GLUD1", "median seed-adjusted z-score": 0.156}
{"sequence": "ACUUAAUGCCUGCCUAUUATT against CYP21A2", "median seed-adjusted z-score": -0.26}
{"sequence": "GUCCUGUCUUGAUUAAAUUTT against CHST7", "median seed-adjusted z-score": 0}
{"sequence": "GCUGCUAUUUGAUAGACCATT against HNRNPM", "median seed-adjusted z-score": 0.499}
{"sequence": "GCUUGUAGCUCUUAAGGUUTT against PPP2CA", "median seed-adjusted z-score": 0.731}
{"sequence": "ACACCACGCUCAACAUCAATT against ZBED1", "median seed-adjusted z-score": 0.0567}
{"sequence": "GAUGUGAAAUGGAGAAGUATT against KLF5", "median seed-adjusted z-score": -0.338}
{"sequence": "GGGAUAUGAUAGAUCCUUATT against CPO", "median seed-adjusted z-score": 0.0875}
{"sequence": "CAACCAUAGUUAAAGUUAATT against TCP1", "median seed-adjusted z-score": "-1.02 (active)"}
{"sequence": "GAGAGAAUCAUUACGAAAATT against MTMR2", "median seed-adjusted z-score": 0.495}
{"sequence": "GGAAUUGGUUUCAGUCAAATT against RCOR1", "median seed-adjusted z-score": "-1.13 (active)"}
{"sequence": "CAGUGUUCCUAUUAGAUGATT against LONP2", "median seed-adjusted z-score": "1.52 (active)"}
{"sequence": "AGGUCAAUGUGACUUUCCATT against KCNJ10", "median seed-adjusted z-score": -0.0371}
{"sequence": "GGCUCGUAUUUUCUGGUUUTT against ACHE", "median seed-adjusted z-score": 0}
{"sequence": "GGCUGACCUGUACCACUUUTT against SH3BP1", "median seed-adjusted z-score": -0.225}
{"sequence": "GAGAUUACAUAAACGGAGATT against PARP11", "median seed-adjusted z-score": 0.192}
{"sequence": "ACUUCAAGCUCCUAAGCCATT against HBA1", "median seed-adjusted z-score": "-1.03 (active)"}
{"sequence": "CGAGCUGCACGUUCCUAUATT against IRF7", "median seed-adjusted z-score": -0.304}
